Experimental data: PubChem BioAssay (NCATS)
Inconclusive results are not listed. Unmarked numbers belong to inactive results. Active and inactive are the calls of the source. The call rests on the fitted dose curve; in most records, active means well fitted activation curve with a large enough effect; inconclusive means small, poorly fitted or top-dose-only effect; inactive means no such curve, though single readings can be large or run the other way.

The molecules below were run against Rap guanine nucleotide exchange factor 4 (Homo sapiens) (UniProt Q8WZA2) (assay: Confirmatory qHTS for agonist of cAMP-regulated guanine nucleotide exchange factor 4 (EPAC2) (AID 1645884;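 further: nucleotide exchange releases bodipy-GDP from Rap1 and this lowers its fluorescence; nearly all actives have a fitted effect of over 65% in size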)). Details: EPAC2 GEF activity, Rap1B-BODIPY-GDP fluorescence; series mostly up to 154 µM.
Rap guanine nucleotide exchange factor 4 (Homo sapiens), sequence (Q8WZA2 whole entry, looked up): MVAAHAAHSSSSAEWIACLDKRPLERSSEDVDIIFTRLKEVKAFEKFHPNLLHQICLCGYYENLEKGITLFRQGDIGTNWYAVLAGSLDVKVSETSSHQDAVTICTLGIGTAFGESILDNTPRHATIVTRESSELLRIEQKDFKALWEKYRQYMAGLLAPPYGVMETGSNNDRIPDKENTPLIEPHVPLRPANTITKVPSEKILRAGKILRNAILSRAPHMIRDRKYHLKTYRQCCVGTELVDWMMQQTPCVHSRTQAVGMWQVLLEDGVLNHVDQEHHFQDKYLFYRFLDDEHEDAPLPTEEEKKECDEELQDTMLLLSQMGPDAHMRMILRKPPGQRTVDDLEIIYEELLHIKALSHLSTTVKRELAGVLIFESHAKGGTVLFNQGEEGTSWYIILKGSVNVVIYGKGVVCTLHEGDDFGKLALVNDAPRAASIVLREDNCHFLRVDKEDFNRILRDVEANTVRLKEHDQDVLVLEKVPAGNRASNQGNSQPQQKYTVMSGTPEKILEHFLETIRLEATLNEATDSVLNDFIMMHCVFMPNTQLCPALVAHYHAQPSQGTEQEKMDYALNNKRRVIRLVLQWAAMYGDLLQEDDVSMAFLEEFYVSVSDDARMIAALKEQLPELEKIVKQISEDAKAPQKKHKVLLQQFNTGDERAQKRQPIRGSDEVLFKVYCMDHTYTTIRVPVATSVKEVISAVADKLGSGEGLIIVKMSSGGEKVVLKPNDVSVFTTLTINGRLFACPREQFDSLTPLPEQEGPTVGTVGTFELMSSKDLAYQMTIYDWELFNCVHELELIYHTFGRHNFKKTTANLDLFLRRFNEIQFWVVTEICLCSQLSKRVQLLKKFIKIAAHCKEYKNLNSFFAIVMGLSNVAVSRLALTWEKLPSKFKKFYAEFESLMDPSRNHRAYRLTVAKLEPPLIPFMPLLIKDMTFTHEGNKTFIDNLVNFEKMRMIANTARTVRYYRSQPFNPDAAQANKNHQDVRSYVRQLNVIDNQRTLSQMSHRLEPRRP
On the % scale 0 is the no-effect control and ±100 the full control effect; potency means the concentration at half of the fitted maximal effect.

Row | Structure (SMILES) | Potency | activation
1 | CCN(CC)c1ccc2cc(S(=O)(=O)c3ccc(Cl)cc3)c(=O)oc2c1 | 100 µM (active) | –
2 | COc1ccc2c3c(cccc13)C(=O)CC2 | 112 µM (active) | –
3 | COc1cccc2c1C(=O)c1c(O)c3c(c(O)c1C2=O)CC(O)(C(C)=O)CC3OC1CC(N(C)C)C(O)C(C)O1 (stereo unspecified) | – | 10.6% [at 17.1 µM, percent relative to cAMP agonist control]
4 | O=C(NCCOc1ccc(F)cc1)c1ccccc1SCc1ccccc1 | – | 7.88% [at 17.1 µM, percent relative to cAMP agonist control]
5 | O=c1c(/C=C(\O)c2ccc(F)cc2)nc2ccccc2n1-c1ccccc1 | 100 µM (active) | –
6 | CC1=Nc2ccccc2/C1=C\c1nc(-c2ccc(F)cc2)oc1O | 112 µM (active) | –
7 | CCCn1c(O)c(N=Nc2ccc3ccccc3n2)c2ccccc21 | 100 µM (active) | –
8 | COCc1c(C(=O)N2CCc3ccccc32)oc2ccccc12 | 112 µM (active) | –
9 | CC(C)(C)CNC(=O)c1cccc2c1C(=O)c1ccc(-c3cc4ccccc4o3)cc1S2(=O)=O | 79.4 µM (active) | –
10 | CCC1(c2ccccc2)NC(=O)N(CC(=O)Nc2ccc(OC)nc2)C1=O (stereo unspecified) | – | 15.1% [at 17.1 µM, percent relative to cAMP agonist control]
11 | CC(C)CC(=NNC(=O)c1ccncc1)c1cc(Cl)ccc1O | 100 µM (active) | –
12 | COc1ccccc1NC(=O)/C(C#N)=C/c1cc([N+](=O)[O-])ccc1N1CCCC1 | 112 µM (active) | –
13 | CCN(CC)c1ccc2cc(-c3nnc(-c4ccncc4)o3)c(=O)oc2c1 | 100 µM (active) | –
14 | Cc1ccccc1C(=O)Nc1ccc(C(=O)OCc2cc(=O)n3c4c(sc3n2)CCCC4)cc1 | inactive | –
15 | COC(=O)CCc1nc2cc(Cl)ccc2n(Cc2ccccc2)c1=O | inactive | –
16 | Cc1ccccc1C(=O)O/N=C(\c1ccccc1)c1ccccn1 | – | 8.13% [at 17.1 µM, percent relative to cAMP agonist control]
17 | Cc1ccc(NC(=O)CSc2nnc(-c3cc4occc4n3C)n2-c2ccccc2C)c(Cl)c1 | inactive | –
18 | O=C(C(=Cc1ccc(O)cc1)c1ccccc1)c1ccccc1 | inactive | –

Row | Structure (SMILES) | Potency | activation
19 | CCN1CCc2c(sc(NC(=O)CSc3ccccc3)c2-c2nc3ccccc3s2)C1 | inactive | –
20 | Oc1ccc2nnc3c(Br)cnn3c2c1 | 112 µM (active) | –
21 | Cc1nc2ccccc2n2c(O)c(CC(=O)O)cc12 | 112 µM (active) | –
22 | COc1ccc2noc3c2c1C(=O)c1ccccc1-3 | 112 µM (active) | –
23 | Cc1nc(Cl)c2c(n1)NC1=C(O2)C(=O)CCC1 | – | 10.5% [at 17.1 µM, percent relative to cAMP agonist control]
24 | Cc1ccc(OCc2nc3ccccc3n2CC(C)C)cc1 | inactive | –
25 | COCCn1c2nc(=O)n(-c3ccccc3)c(=O)c-2nc2ccccc21 | 100 µM (active) | –
26 | O=C(NCc1ccc(F)cc1)c1cccc2c1C(=O)c1ccc(N3CCC(Cc4ccccc4)CC3)cc1S2(=O)=O | – | 30% [at 17.1 µM, percent relative to cAMP agonist control]
27 | Nc1ccc2nc3c(=O)n(CCc4ccccc4)c(=O)[nH]c3nc2c1 | 100 µM (active) | –
28 | Cc1cccc(N2C(=O)c3cccc4c(N)ccc(c34)C2=O)c1 | 112 µM (active) | –
29 | CCN(CC)c1ccc2cc(C(=O)Nc3ccccn3)c(=O)oc2c1 | 100 µM (active) | –
30 | COc1ccc(C(C#N)=Cc2ccccc2OC)cc1 | – | -1.43% [at 17.1 µM, percent relative to cAMP agonist control]
31 | CNc1ccc2c3c(cccc13)C(=O)N(C)C2=O | 112 µM (active) | –
32 | CCOC(=O)C1=C(C)NC(SC)=C(C#N)C1CC(C)C (stereo unspecified) | inactive | –
33 | O=S1(=O)C=C(Oc2ccc3ccccc3c2)c2ccccc21 | – | -2.76% [at 17.1 µM, percent relative to cAMP agonist control]
34 | CCN(CC)c1ccc(/C=C(\C#N)C(=O)c2ccc(Br)cc2)cc1 | 112 µM (active) | –
35 | Nc1ccc2c3c(cccc13)C(=O)N(c1ccccc1)C2=O | 100 µM (active) | –
36 | N#Cc1c(-c2cccs2)nc(SCC(=O)c2ccc(Br)cc2)[nH]c1=O | – | 8.4% [at 17.1 µM, percent relative to cAMP agonist control]
